An excerpt weighted towards active compounds, which were near 27% of everything screened.
CYP2C19 inh: blockers of cytochrome P450 2C19 activity – biochemical, luminescence, ADME assay, primary screen; 96,000 compounds, 21% hits; CYP2C19 Supersomes, luciferin-H EGE luminescence, 30 min; inhibition, % at 5 µM;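 active means CYP2C19 inhibition above a set limit at 5 µM in the primary screen, cut at about 50% in these data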;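 further: plate controls were negative control wells for no effect and 2.5 mM tranylcypromine positive control for full effect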
Cav3 T inh: Cav3.2 calcium influx blockers – cell-based, Fluo-4 calcium fluorescence, FDSS, MLSMR library, primary screen | Voltage-dependent T-type calcium channel subunit alpha-1H (Homo sapiens), O95180 | Cav3.2-expressing cells; stronger effect = lower value | B-score at 10 µM | 100,000 compounds, 4% hits | AID 449739, 2010;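 active means single-dose well whose peak fluorescence ratio is a statistical outlier from its plate by either plate-standardised score or position-corrected B-score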
CYP2C9 inhib: blockers of cytochrome P450 2C9 activity – biochemical, luminescence, ADME assay, primary screen | P11712 | 96,000 compounds, 20% hits | CYP2C9 Supersomes, luciferin-H conversion | inhibition, % at 5 µM | AID 777, 2007;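 active means blocking of liver enzyme CYP2C9 beyond about 50% at 5 µM, limit read from the data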
CYP2C19 activ: human CYP2C19 activators, primary screen, biochemical, luminescence; 96,000 tested, under 10 active; activation factor at 5 µM; recombinant CYP2C19, luciferin-H EGE luminescence; stronger effect = higher value; 0 = fully inhibited enzyme, 1 = untreated enzyme;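 active means activation factor of at least 2 at 5 µM in the primary screen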;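 further: 0 = wells with 2.5 mM tranylcypromine and 1 = vehicle-only wells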
CYP2C9 act: human CYP2C9 activators, primary screen, biochemical, luminescence; AID 1024, 2008; 96,000 compounds, 1.4% hits; recombinant CYP2C9, luciferin-H conversion; stronger effect = higher value; factor 1 = untreated enzyme, 0 = blocked; activation factor at 5 µM;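 active means activation factor of 2 or more for CYP2C9 at a 5 µM dose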;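 further: 0 = sulfaphenazole-blocked wells and 1 = vehicle-only wells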
* = called active by the depositor; nt = not tested or not shown.

SMILES | CYP2C19 inh | Cav3 T inh | CYP2C9 inhib | CYP2C19 activ | CYP2C9 act
CSC1=NCCN1C(=O)c1ccc2c(c1)OCO2 | 10 | 0.44 | 5 | 0.9 | 0.9
COC(=O)c1[nH]c2cc(OC)ccc2c1NC(=O)CCN1CCN(c2ccccc2)CC1 | -12 | 0.29 | 67* | 1.1 | 0.3
O=C(N1CCCCCC1)N1CCN(S(=O)(=O)c2ccccc2)CC1 | 8 | 0.056 | 8 | 0.9 | 0.9
CCOC(=O)C1CCN(C(C(=O)NC2CCCC2)c2ccc(C)cc2)CC1 (stereo not given) | 8 | 0.55 | 41 | 0.9 | 0.6
CCOC(=O)CCCn1c(C)nc(=O)c(-c2ccccc2)c1C | -2 | -0.78 | -2 | 1 | 1
COc1cccc(NS(=O)(=O)c2ccc(OC)c(OC)c2)c1 | 100* | 0.28 | -88 | 0 | 1.9
Cc1sc2nc(CN(C(=O)NC3CCCCC3)C3CCCC3)[nH]c(=O)c2c1C | nt | -0.013 | nt | nt | nt
CCNS(=O)(=O)c1ccc(C)c(-n2cnnn2)c1C | nt | 0.45 | nt | nt | nt
COc1ccc(OC)c(NS(=O)(=O)c2ccc(N3CCCC3=O)cc2)c1 | 95* | nt | 19 | 0.1 | 0.8
CCCCC1(Cc2ccc(OC)c([N+](=O)[O-])c2)C(=O)N(c2ccccc2)N(c2ccccc2)C1=O | 23 | -3.6* | 20 | 0.8 | 0.8
CC1CC(C)CN(C(=O)C2CCCN(S(=O)(=O)c3cccc4nonc34)C2)C1 (stereo not given) | 46 | -0.62 | 76* | 0.5 | 0.2
Cc1ccc(S(=O)(=O)n2ccc(-c3cccc(OCc4c(F)cccc4Cl)c3)n2)cc1 | 20 | -0.81 | 68* | 0.8 | 0.3
CCOc1cc(/C=N/NC(=O)COc2cccc(C)c2)ccc1OC(=O)c1cccs1 | 18 | nt | 59* | 0.8 | 0.4
Cc1ccc(N2C(=O)c3ccccc3NC2C(C)Cc2ccc3c(c2)OCO3)cc1 (stereo not given) | nt | -4.3* | nt | nt | nt
NC1C2CN(c3nc4c(cc3F)c(=O)c(C(=O)O)cn4-c3ccc(F)cc3F)CC12 (stereo not given) | 6 | -0.73 | 4 | 0.9 | 1
COC(=O)C1=C(C)N(C)C(=O)NC1c1cc(Cl)c(O)c(OC)c1 (stereo not given) | 36 | 0.78 | 56* | 0.6 | 0.4
COc1ccccc1-c1cc(C(=O)N2CCc3ccccc3C2)c2ccccc2n1 | 48 | nt | 64* | 0.5 | 0.4
O=C(OCC(=O)N1CCc2ccccc21)c1cccnc1 | 77* | 0.065 | 33 | 0.2 | 0.7
c1ccc2c(Cn3nnc4ccccc43)cccc2c1 | 26 | -1.9 | -147 | 0.7 | 2.5*
CC1(C)Cc2c(c(N3CCOCC3)nc3sc4c(NN)ncnc4c23)CS1 | -18 | 0.77 | 10 | 1.2 | 0.9
CCCCOc1ccc(CNC(=S)N/N=C/c2ccc(OC)c(OC)c2)cc1 | 8 | -0.55 | 60* | 0.9 | 0.4
CCOC(=O)c1sc(C(=O)OCC)c(OCCO)c1OCCO | -2 | 0.059 | 16 | 1 | 0.8
COc1ccc(CC(=O)N2CC(=O)N(CCc3ccccc3)C(=O)C2)cc1 | 26 | 0.32 | 0 | 0.7 | 1
CCn1c2ccccc2c2nnc(SCc3cc(=O)n4ccsc4n3)nc21 | 87* | nt | 65* | 0.1 | 0.3
O=S(=O)(Nc1nnc(-c2ccccc2)s1)c1ccc(Cl)cc1 | 83* | nt | 99* | 0.2 | 0
SMILES | CYP2C19 inh | Cav3 T inh | CYP2C9 inhib | CYP2C19 activ | CYP2C9 act
COC(=O)C(O)(CC(=O)Nc1ccccc1OC)C(F)(F)F (stereo not given) | nt | -0.9 | nt | nt | nt
COc1cccc(C(=O)Nc2ccc(NC(=O)C(C)(C)C)cn2)c1 | -3 | 0.67 | -13 | 1 | 1.1
Cc1snc(S(=O)(=O)Cc2c(Cl)cccc2Cl)c1C#N | 67* | 1.6 | 29 | 0.3 | 0.7
COc1ccc(-n2c(Cc3cccn3C)nnc2SCC(=O)Nc2cccc(OC)c2)cc1 | 25 | -4.2* | 44 | 0.7 | 0.6
COc1cc(OC)c(C2CC(=O)N3CN(c4ccccc4)CSC3=C2C#N)cc1OC (stereo not given) | 15 | 0.18 | 38 | 0.9 | 0.6
O=C(C1=C[C@H](c2ccccc2)C[C@H](OCCCCO)O1)N1CCOCC1 | nt | 0.67 | nt | nt | nt
CCOc1ccc(C(CC(=O)O)NC(=O)C23CC4CC(CC(C4)C2)C3)cc1 (stereo not given) | nt | 1.1 | nt | nt | nt
CCCC1=C(C(=O)OCC)C(c2ccncc2)n2ncnc2N1 (stereo not given) | 78* | 1 | 97* | 0.2 | 0
Cc1ccc(C(=O)N2CCN(C(=O)CN3CCCC3)C2)cc1 | 16 | 0.28 | 14 | 0.8 | 0.9
c1csc(-c2nn[nH]n2)c1 | 95* | 0.75 | 36 | 0.1 | 0.6
CC(C)c1nc2sc3c(c2c(=O)o1)CCCC3 | 51* | 0.25 | 66* | 0.5 | 0.3
COc1ccc(C(=O)n2ccc(C)n2)cc1Br | 57* | nt | 24 | 0.4 | 0.8
CCCCCCCC(=O)NC(Nc1ccc(S(N)(=O)=O)cc1)C(Cl)(Cl)Cl (stereo not given) | 15 | -4.5 | 77* | 0.9 | 0.2
Cc1nnc(-c2cnn(C)c2N)n1Cc1cccc(Cl)c1 | 9 | 0.93 | 4 | 0.9 | 1
CC(C)C[C@@H]1NC(=O)[C@H](CO)NC(=O)c2cc([N+](=O)[O-])cc(I)c2OCC[C@@H](C(N)=O)NC1=O | nt | -0.0017 | nt | nt | nt
CC(=O)NS(=O)(=O)c1cccnc1Nc1ccc(Cl)c(Cl)c1 | 4 | -2.4 | 71* | 1 | 0.3
O=C1CSC(c2cn(-c3ccccc3)nc2-c2cc3ccccc3o2)N1Cc1ccccc1 (stereo not given) | 54* | nt | 89* | 0.5 | 0.1
CN1CCc2c(sc3c2c(=O)n(-c2ccccc2)c2nnc(SCc4ccc(Cl)cc4)n32)C1 | -7 | 2.8 | 9 | 1.1 | 0.9
Cc1ccc(/C=N/n2cnc3sc(-c4ccccc4)cc3c2=O)o1 | 2 | -0.39 | 3 | 1 | 1
O=C(Nc1ccc(Cl)cc1)Nc1ccc(N2CCOCC2)cc1 | -8 | 0.0043 | -6 | 1.1 | 1.1
COC(=O)c1ccccc1NC(=O)c1ccc(COc2ccccc2)o1 | 21 | -0.62 | -18 | 0.8 | 1.2
COc1ccc(N(C(=O)C(C)C)S(=O)(=O)c2cccs2)cc1 | 97* | 0.044 | 80* | 0 | 0.2
Cc1nc([N+](=O)[O-])c(Br)n1CC(=O)c1ccc2ccccc2c1 | 54* | 0.8 | 76* | 0.5 | 0.2
COc1ccc(C2C3=C(CCCC3=O)Nc3nc(C(F)(F)F)nn32)c(OC)c1OC (stereo not given) | 33 | -1.1 | 36 | 0.7 | 0.6
CS(=O)(=O)N1CCC(C(=O)Nc2ccccc2)CC1 | -2 | 0.21 | -25 | 1 | 1.2
COc1cc2c(cc1OC)C(C(=O)Nc1ccc3c(c1)OCCO3)C(c1cccnc1)N(C)C2=O (stereo not given) | 3 | nt | 54* | 1 | 0.5
Cc1cc(C)c(S(=O)(=O)N(C)CC(=O)N2CCCCC2)c(C)c1 | 44 | nt | -185 | 0.6 | 2.9*
COc1ccc(CNC(=O)C(c2ccncc2)N(C(=O)Cc2cccs2)c2cccc(C)c2)cc1 (stereo not given) | 70* | -1.2 | 48 | 0.3 | 0.5
COc1ccc(C2=Nn3c(nnc3-c3ccccn3)SC2)cc1OC | 62* | -2.1 | 36 | 0.4 | 0.6
Cc1cc(C(=O)COC(=O)C2=COCCO2)c(C)n1-c1ccc2c(c1)OCO2 | 92* | -0.96 | 85* | 0.1 | 0.1

From PubChem
